# Out of some 16,000 compounds screened, about 2,600 (16%) were called active. Another 20% or so got no clear call; they are omitted. Only a sample is shown. Values without a mark were called inactive. Calls come from the whole dose curve; as a rule, active = well fitted curve in the direction sought with a large enough effect; inconclusive = small, poorly fitted or top-dose-only effect, or effect the other way; inactive = no such curve, though single readings can be large or run the other way.
# Target: Cytochrome P450 2D6 (Homo sapiens) (UniProt P10635)
# Sequence (P10635 whole entry, looked up): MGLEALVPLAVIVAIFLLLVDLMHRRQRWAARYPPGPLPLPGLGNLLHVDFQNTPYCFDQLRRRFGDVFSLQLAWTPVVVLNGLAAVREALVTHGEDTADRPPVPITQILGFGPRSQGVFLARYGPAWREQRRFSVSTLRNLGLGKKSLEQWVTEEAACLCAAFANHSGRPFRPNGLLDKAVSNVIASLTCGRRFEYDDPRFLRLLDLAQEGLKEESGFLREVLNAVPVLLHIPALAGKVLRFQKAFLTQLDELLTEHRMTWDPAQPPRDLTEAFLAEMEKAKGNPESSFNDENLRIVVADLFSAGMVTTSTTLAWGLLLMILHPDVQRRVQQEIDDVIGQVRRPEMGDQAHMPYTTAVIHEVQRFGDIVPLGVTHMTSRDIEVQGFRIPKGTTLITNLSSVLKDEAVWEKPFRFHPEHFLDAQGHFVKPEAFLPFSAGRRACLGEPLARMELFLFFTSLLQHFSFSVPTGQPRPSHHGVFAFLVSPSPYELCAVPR
# Assay: Cytochrome panel assay with activity outcomes
# Details: recombinant CYP, pro-luciferin dealkylation, luminescence, p450-cyp2d6; series mostly up to 57.1 µM; activity, negative = inhibition: at the top concentration
# % is set by controls: 0 for no effect and ±100 for the full control effect.
SMILES,"activity, negative = inhibition",AC50
Cc1cccc2sc(NC(=O)C3c4ccccc4Oc4ccccc43)nc12,-27%,–
CC(Oc1ccc(O)cc1)(P(=O)(O)O)P(=O)(O)O,13.1%,–
Nc1[nH]n2c(=O)c3c(nc2c1N=Nc1ccccc1)CCCC3,-21.7%,–
CC[C@@H]1OC(=O)[C@H](C)[C@H](O[C@@H]2C[C@](C)(OC)[C@H](O)[C@H](C)O2)[C@H](C)[C@H](O[C@@H]2O[C@@H](C)C[C@@H](N(C)C)[C@@H]2O)[C@](C)(O)C[C@H](C)C(=NOCOCCOC)[C@H](C)[C@H](O)[C@]1(C)O,-0.0352% [at 25.6 µM],–
COc1ccccc1-c1nccc(-n2ccnc2)n1,–,15.8 µM (active)
Cc1ccccc1NC(=O)CSc1nc(N2CCCCC2)nc(N2CCCCC2)n1,14.4%,–
O=[N+]([O-])c1ccc2c(c1)S(=O)c1ccccc1-2 (stereo not drawn),-5.2% [at 11.4 µM],–
CCNc1ncc2nc(CCc3ccccc3)c(=O)n(C3CC3)c2n1,–,0.398 µM (active)
Cc1ccc(-n2cnc(=O)c3cccnc32)cc1,1.45%,–
NC(N)=N/N=C\c1ccc(O)c(C(=O)O)c1,13.4% [at 11.4 µM],–
CC(=O)/C(=N\N=C(N)N)c1ccccc1,-4.42% [at 11.4 µM],–
Cc1ccc(SCCNC(=O)c2ccc(C)c(S(=O)(=O)Nc3ccccc3C)c2)cc1,–,7.94 µM (active)
C/C(=C\C1CCCCC1)C(NC(=O)c1ccc(C(F)(F)F)cc1)c1ccc(-c2ccccc2)cc1 (stereo not drawn),7.77%,–
CCN(CC)c1ccc(N2C(=O)/C(=C/c3cccnc3)SC2=S)cc1,20.9%,–
CCCCNC(=O)CCC(=O)Nc1ccc2nc(N3CCOCC3)cc(C)c2c1,0.308%,–
Cc1sc(N/N=C/C=C/c2ccccc2)nc1-c1ccccc1,-10.8%,–
CCCNC(=O)OC[C@@H]1O[C@H](CCO/N=C2\c3cc(OC)ccc3O[C@H](c3cccc(OC)c3)[C@H]2O)C=C[C@@H]1Oc1ccc(OC)cc1,-1.45% [at 11.4 µM],–
CC(C)NC(=O)/C(=N\O)c1ccccc1,10.4%,–
CCC/C=C(\CCC)C(NC(=O)OCC(C)C)c1ccc(C(=O)OC)cc1 (stereo not drawn),-9.01%,–
CCn1c(-c2ccoc2C)n[nH]c1=S,4.15%,–

SMILES,"activity, negative = inhibition",AC50
COc1cc(C(=O)NC(=S)Nc2ccc(Cl)c(C(=O)O)c2)cc(OC)c1OC,1.96%,–
O=C(O)C(=O)/C=C(\O)c1ccc(Br)cc1,-0.0145% [at 11.4 µM],–
CC(C)(CC(=O)Nc1ccccc1)C(=O)O,8.43% [at 11.4 µM],–
Cc1ccc(Nc2nc(-c3c(C)nc4ncccn34)cs2)cc1,–,12.6 µM (active)
CC1=CC(C)(C)N(C)C(=O)N1c1ccc(Cl)cc1,-5.24%,–
CCOC(=O)c1sc(NC(=O)CSc2n[nH]c(-c3ccc(Cl)cc3Cl)n2)c(C#N)c1C,–,28.2 µM (active)
CC(=O)NCCNc1ncnc2ccc(-c3ccc(C(=O)N(C)C)cc3)cc12,-14.3%,–
CCCn1nc2cc(C(=O)NCc3ccc4c(c3)OCO4)ccc2c1OCC,-40.6%,–
Cc1ccc(Nc2c([N+](=O)[O-])ccc3c2=NC2(CCCCC2)N=3)cc1,–,25.1 µM (active)
CC(C)(N)C(=O)N[C@@H]1C(=O)N2[C@@H]1SC(C)(C)[C@H]2C(=O)O,5.23% [at 11.4 µM],–
Cc1cc(-c2cc(-c3ccc(Cl)cc3)nc(N)c2C#N)co1,-12.3%,–
O=C(NCCCCc1ccccc1)C1CC(c2ccccc2[N+](=O)[O-])=NO1 (stereo not drawn),–,0.1 µM (active)
O=C(O)[C@H]1CCCC[C@@H]1C(=O)Nc1nc2ccccc2[nH]1,-3.05% [at 11.4 µM],–
C[C@@H](C(=O)Nc1ccc2ccccc2c1)[C@@H]1C[C@@]1(C)[C@@H](NC(=O)c1cnccn1)c1ccccc1,-6.62%,–
N#[N+]c1ccc(Nc2ccccc2)cc1,7.95% [at 11.4 µM],–
O=C(c1cc(C(F)(F)F)cc(C(F)(F)F)c1)N1CCC[C@@]2(CCN(c3ncccn3)C2)C1,-1.56%,–
CC(C)NC(=O)N1CC[C@@]2(CCCN(C(=O)c3csnn3)C2)C1,0.0943%,–
CS(=O)(=O)Nc1cccc(-c2nc(Nc3ccncc3)c3ccccc3n2)c1,–,20 µM (active)
C/C(C[n+]1ccccc1)=N\N=C(N)N,6.81% [at 11.4 µM],–
COCC(=O)N1CCC2(CC1)CCN(c1ncccn1)CC2,-7.26%,–

SMILES,"activity, negative = inhibition",AC50
CO[C@H]1COC(=O)C/C=C\[C@@H](C)COC(=O)[C@H]2CCCN2C(=O)C/C=C\[C@H]1C,-1.87% [at 11.4 µM],–
CC(Sc1nnc(C(C)N(C)C)n1-c1ccc(Cl)cc1)C(=O)Nc1ccc2c(c1)OCO2 (stereo not drawn),–,14.1 µM (active)
Cc1ccc(-n2c(O)cnc2Nc2nc(C)cc(C)n2)cc1,–,12.6 µM (active)
O=C(Cc1ccccc1)NC1CCN(S(=O)(=O)c2ccc(C(=O)O)cc2)CC1,35.7%,–
CCc1cccc2c3c([nH]c12)[C@@](CC)(CC(=O)O)OCC3,8.03% [at 25.6 µM],–
CN1CCN(c2ncc3ncc(=O)n(CCC#N)c3n2)CC1,1.57%,–
CN(C(=O)C(Cl)Cl)c1ccc(OC(=O)c2ccco2)cc1,-8.43% [at 25.6 µM],–
Cc1ccc(C(=O)COC(=O)c2ccccc2N2C(=O)C3C4CCC(C4)C3C2=O)cc1C (stereo not drawn),-11.3%,–
CN(CCCNC(=O)c1ccc(/C=N/O)nc1)CCCN(C)Cc1ccccc1,–,2.82 µM (active)
COCCNC(=O)CSc1ncnc2sccc12,13.7%,–
CCOC(=O)N/N=C1/C[C@@H](O)[C@@H](O)[C@@H]2[C@@H]3C(=O)N(Cc4ccc5c(c4)OCO5)C(=O)[C@H]3CC[C@H]12,-9.22% [at 11.4 µM],–
CN(C)c1ccc(-c2nccc(Nc3ccc(F)cc3)n2)cc1,–,20 µM (active)
O=S(=O)(c1ccc(F)cc1)N1CC2CCCN2c2ccc(C(F)(F)F)cc21 (stereo not drawn),-9.59%,–
CC[N+](C)(CC)CCC[n+]1c(-c2ccccc2)c2cc(N)ccc2c2ccc(N)cc21,–,6.31 µM (active)
COc1ccc([N+](=O)[O-])cc1N(CC(O)CN(CC(C)C)CC(C)C)S(=O)(=O)c1ccccc1 (stereo not drawn),–,0.398 µM (active)
COc1ccccc1CNC(=O)CCN1C(=O)COc2ccc(C)cc21,-7.37%,–
COc1ccc(C(=O)N/N=C/c2cccc3cccnc23)cc1,-11.4%,–
NNC(=O)[C@@H](O)[C@H](O)[C@H](O)CO,17.4% [at 11.4 µM],–

# From PubChem BioAssay AID1851 (National Center for Advancing Translational Sciences (NCATS), 2009)
